Screens (PubChem BioAssay)
Abeta yeast res = restores growth of yeast expressing A-beta42 peptide; yeast expressing A-beta42, growth rescue, OD600, 48 h; response scale: 0% DMSO, 100% iron-clioquinol control; Potency, µM (top dose mostly 46.1 µM), usual class: activators; 410,000 tested, 0.063% active; also: nearly all actives have a fitted effect of over 55% in size
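Yeast A-beta toxicity model in growth medium with pinned compounds, 48 h at 30 C; growth read as absorbance at 600 nm. Normalized to FeCl3/clioquinol equimolar mix (positive) and DMSO (negative).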
TDP-43 yeast inh = rescues yeast growth from TDP-43 toxicity | 410,000 tested, 1.8% active | Potency, µM (highest dose often 46.1 µM), without a hit: top-dose growth rescue (activation), actives largely listed as activators | TDP-43 expressing yeast growth rescue, BacTiter-Glo, 24 h | AID 652104; also: % of control where 0% means no effect; nearly all actives have a fitted effect of over 50% in size
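Cell-based yeast growth screen: TDP-43 expression induced in galactose, inoculum OD600=0.02 after raffinose pregrowth to mid-log. Read-out BacTiter-Glo luminescence at 24 hr, 30 deg C; inhibition of toxicity seen as signal increase.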
FUS yeast rescue = rescues growth of FUS-expressing yeast. S. cerevisiae FUS-expressing, growth rescue, OD600, 24 h. Potency, µM (doses to about 76.6 µM), most hits filed as activators. 390,000 tested, 0.24% active;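 also: plate controls were DMSO vehicle for no effect and reference control for full effect; nearly all actives have a fitted effect of over 55% in size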
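Quantitative HTS measuring growth restoration of FUS-toxic yeast. Galactose-induced cells (OD 0.005) were exposed 24hr at 30C to compounds at several concentrations, then absorbance at 600 nm was recorded.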
Mito fusion yeast = mitochondrial division inhibition or fusion activation; S. cerevisiae fusion-defective mutant growth rescue, CellTiterGlo 48 h; Potency, µM (series often up to 46.1 µM), without a hit: at the highest dose growth rescue (activation), usual class: activators; 320,000 tested, 0.23% active; AID 485298; also: % of control where 0% means no effect; nearly all actives have a fitted effect of over 45% in size
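Growth-rescue viability read-out: after 48 h at the non-permissive 37C in glycerol/ethanol YPEG, yeast mitochondrial fusion mutants are measured by CellTiterGlo luminescence; compounds (23 nl pinned per well) restoring growth score as division inhibitors or fusion activators.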
aSyn rescue = inhibitors of alpha-synuclein toxicity in yeast | Yeast expressing alpha-synuclein, growth rescue, BacTiter-Glo, 24 h | Potency, µM (highest dose often 46.1 µM), inactives show at the top dose growth rescue (activation), hits mostly activators | 370,000 tested, 0.14% active | AID 652106; also: % of control where 0% means no effect; nearly all actives have a fitted effect of over 65% in size
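Readout is rescue of growth in alpha-synuclein-expressing yeast, so inhibitors of toxicity appear as activators. Growth after 24 hr at 30 deg C in galactose medium is quantified by luminescence.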
Active calls of the source: *; i = inactive; u = inconclusive; x = not tested or not shown; [ ] = remark or other dose. An excerpt weighted towards active compounds, which were near 2.2% of everything screened. Calls follow the shape of the dose curve; as a rule, active = well fitted curve in the direction sought with a large enough effect; inconclusive = small, poorly fitted or top-dose-only effect, or another doubt; inactive = no such curve, though single readings can be large; an effect the other way counts as inactive or inconclusive. Potency is read from the fitted curve at half-maximal effect.

SMILES | Abeta yeast res | TDP-43 yeast inh | FUS yeast rescue | Mito fusion yeast | aSyn rescue
O=C(c1ccc2c(c1)N(Cc1ccc(Cl)cc1)C(=O)c1ccccc1S2(=O)=O)N1CCCC1 | i | 6.5% | 31.6µM* | x | x
O=C1N/C(=N/N=C/c2ccc(F)cc2)SC1c1ccccc1 (stereo not given) | i | 6.9% | i | -1.5% | -3.7%
O=C(CCC1N=C2c3ccccc3N=C(SCC(=O)Nc3ccc(F)cc3)N2C1=O)NCc1cccs1 (stereo not given) | i | 35.5µM* | u | x | x
Cc1ccc(S(=O)(=O)N2CCN(C(=O)c3cccn3C)CC2)cc1 | x | x | i | x | x
O=C(NCc1ccco1)c1ccc2c(c1)N(Cc1c(F)cccc1Cl)C(=O)c1ccccc1S2 | i | 0.0% | u | x | x
COc1ccc(-c2sc3ccc(N4CCOCC4)cc3c2C#CCO)cc1 | i | 14.1µM* | i | x | -9.5%
COc1cc(/C=C2\SC(N3CCCCC3)=NC2=O)cc(OC)c1OC | i | -3.3% | i | 5.01µM* | -0.4%
COc1ccc([C@@H]2CC=C(C(=O)O)[C@H](c3cccc(Cl)c3)N2S(=O)(=O)c2ccc(Cl)cc2)cc1 | i | 21.4% | i | -8.5% | -0.3%
CCCCCCC(=O)c1c(C)[nH]c(C(=O)OCC)c1C | i | 10µM* | i | u | -3.3%
COc1ccc(Cc2n[nH]c(=S)n2Cc2ccccc2)cc1Cl | i | 18.1% | u | -1.0% | 0.2%
COc1cccc(NC(=O)c2sc3nc(C)c(C(=O)Nc4ccc(C)cc4C)c(-c4ccco4)c3c2N)c1 | i | 7.7% | u | x | x
NC(=S)c1ccc(OCCCc2ccccc2)cc1 | i | 10µM* | i | x | 7.7%
CC(C)CN1C(=O)[C@@]2(CC(=O)N(C)C2c2ccccc2)c2cc(-n3cc(CCCC#N)nn3)ccc21 (stereo not given in full) | x | x | i | x | x
O=C(NCc1ccc(C(F)(F)F)cc1)c1cccc2c(-c3cccnc3)coc12 | i | 12.6µM* | i | x | 12.4%
COc1ccc(C(O)c2nc(-c3cccc(C(C)C)c3)cs2)cc1 (stereo not given) | i | 35.5µM* | i | x | 0.0%
CCOC(=O)C1Nc2ccc(OC(F)(F)F)cc2C2C=CCC12 (stereo not given) | i | -17.2% | i | x | -11.4%
CC1CCC2(CCC(=O)N2CCCOC(=O)NC(C)(C)C)CC1 (stereo not given) | x | x | i | x | x
O=C(CN1CCc2ccccc21)NCc1ccc2c(c1)OCO2 | i | 27.9% | i | 0.5% | 15.2%
CO/S(=N\S(=O)(=O)c1ccc(Cl)cc1)c1ccc([N+](=O)[O-])cc1 (stereo not given) | x | x | x | u | -26.6%
O=C(C1=NOC2(C1)C(=O)Nc1ccccc12)N1CCCCC1 (stereo not given) | i | 14.2% | i | x | -13.6%
Cc1ccc(CCNC(=O)C2CCCN(S(=O)(=O)c3c(C)noc3C)C2)cc1 (stereo not given) | i | -0.6% | i | 1.3% | -1.6%
CN(C(=O)CNC(=O)c1ccccc1OCC(=O)Nc1ccc(I)cc1)c1ccccc1 | x | x | i | x | x
COc1ccc([C@@H]2[C@@H]3C(=O)N(C(C)(C)C)C(=O)[C@@H]3[C@]3(Cc4ccccc4)C(=O)N(c4cccc(Cl)c4)C(=O)N23)cc1 | i | 23.8% | 28.2µM* | -3.5% | 3.5%
Cc1n[nH]c(C)c1N=Nc1ccc(Br)cc1 | i | 3.55µM* | i | -10.1% | -18.6%
C=CCN(C)CC#Cc1ccccc1C | x | x | i | x | x
SMILES | Abeta yeast res | TDP-43 yeast inh | FUS yeast rescue | Mito fusion yeast | aSyn rescue
Cc1ccc2c(C)c(C(=O)N3CCC(O)(c4ccccc4)CC3)oc2c1C | i | 22.4µM* | i | 24.2% | 10.1%
COCc1cn(-c2ccc3c(c2)[C@@]2(CC(=O)N(C)C2c2ccccc2)C(=O)N3CC(C)C)nn1 (stereo not given in full) | x | x | i | x | x
O=C(O)C=C1CCN(c2ncc(C(F)(F)F)cc2Cl)CC1 | i | 12.6µM* | i | -0.6% | 12.8%
COc1ccc(Cl)cc1NC(=O)COC(=O)c1c(-c2ccccc2)noc1C | u | 12.6µM* | i | -5.5% | 17.6%
C[C@H]1[C@@H](NC(=O)C(c2ccccc2)c2ccccc2)CC[C@@]23CCCN2C(=O)CCC[C@@H]13 | x | x | i | x | x
CN(C)CCNC(=O)c1ccc(Cl)s1 | i | -9.5% | i | 7.6% | -0.4%
Cc1ccc(NC(=O)COc2cccc3c2OC(C)(C)C3)c(O)c1 | i | 11.2µM* | x | 7.4% | 0.7%
N#Cc1ncc(C(F)(F)F)cc1Sc1ccc(N)cc1 | u | 14.1µM* | i | 18.0% | 6.6%
Cc1cc(NC(=O)c2ccc(Br)cc2)nc(C)n1 | i | 15.8µM* | i | -1.3% | -2.1%
Cc1ccccc1N1CC(c2nc3ccccc3n2CCC2CCCCC2)CC1=O (stereo not given) | i | 22.4µM* | u | x | x
COc1cccc(CNc2ccccc2O)c1OCc1ccccc1F | i | -7.8% | 20µM* | -7.6% | -0.4%
Cc1cccc2cc(CN(Cc3nnnn3Cc3ccco3)C3CCCC3)c3nnnn3c12 | i | 7.08µM* | i | u | u
c1ccc(CSc2nc3ncccn3n2)cc1 | i | 15.8µM* | i | 2.1% | -9.1%[1.84 µM]
COc1ccc(-c2coc3c(C(=O)Nc4cccnc4)cccc23)c(C)c1 | i | 17.8µM* | u | x | -12.6%
COC(=O)c1ccc(CSc2nc(C(F)F)cc(C)c2C#N)o1 | i | 11.2µM* | i | x | 0.2%
Nc1ccc(Br)c2c1C(=O)c1ccccc1C2=O | i | 6.31µM* | i | 4.0% | 17.9%
O=[N+]([O-])c1ccccc1-c1cc(-c2cc(Cl)ccc2O)n[nH]1 | i | 12.6µM* | x | 2.4% | 0.3%
CC1(C(=O)Nc2ccc(Cl)c(C(F)(F)F)c2)Cc2c(-c3ccccc3)ccnc2O1 (stereo not given) | i | 4.8% | i | x | -6.3%
COc1ccc(C(=O)Nc2cc3c(cc2N2CCCCC2)n(C)c(=O)n3C)cc1OC | i | 24.0% | i | 12.6µM* | 1.8%
Cc1cccc(Nc2nnc(SCC3CCCCO3)s2)c1C (stereo not given) | i | -22.7% | x | 0.7% | 16.2%
CC(C)NC(=O)N1CC(c2ccccc2)C(c2ccc(Cl)cc2)=N1 (stereo not given) | i | 25.0% | i | -4.8% | 4.3%
CN1C2=N[C@@H](c3ccccc3)CC(=O)N2/C(=C\c2ccccc2)[C@H]1c1ccccc1 | x | x | i | x | x
CCOC(=O)[C@]12CCCC=C1N(Cc1ccc(OC)cc1)C(=O)[C@@H]2CC(=O)N1CCN(C(=O)c2ccco2)CC1 | x | x | i | x | x
